The text below walks through data of PubChem BioAssay (Tox21).

SMILES strings stand for the structures. Values joined by “and” are separate entries in the source; they are usually repeats but may differ in a detail not shown here. Equal values may be shown once. A number with no mark means an inactive call. Results filed as inconclusive are left out. Active and inactive are the calls of the source. Unless noted, calls follow the shape of the dose curve; as a rule, active = well fitted curve in the direction sought with a large enough effect in the repeat runs; inconclusive = weak or mixed curves; inactive = no such curve, though single readings can be large; an effect the other way counts as inactive or inconclusive.

Assay [1] can be described thus: qHTS assay to identify small molecule agonists of H2AX - cell viability counter screen (AID 1224847; calls by dose curve; also: nearly all actives have a fitted effect of over 30% in size; also: potency is read from the fitted curve at half-maximal effect). In short, it runs like this:
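For this counter screen, overnight-attached CHO-K1 cells received test compounds (15 concentrations, 0.76% DMSO final); 3 hr later at 37C, CellTiter-Glo reagent was added and luminescence recorded after 30 min at room temperature.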

Assay [2] in a line: qHTS RealTime-Glo MT Cell Viability Assay in HepG2 cells - 24 hour (AID 1224867). Also: nearly all actives have a fitted effect of over 50% in size. A digest of the protocol:
(§1)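 Luminescence read-out: viable HepG2 cells reduce a prosubstrate to a NanoLuc substrate, giving a signal proportional to live cell number. Reads taken at 0, 8, 16, 24, 32 and 40 h of compound exposure at 37 C.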

Assay [3] in a line: qHTS RealTime-Glo MT Cell Viability Assay in HEK293 cells - 32 hour (AID 1224868). Also: nearly all actives have a fitted effect of over 50% in size. Also: potency is read from the fitted curve at half-maximal effect. A digest of the protocol:
(§2)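 Nonlytic real-time viability readout: viable cells convert prosubstrate to NanoLuc substrate, giving luminescence proportional to live cell number. HEK293, 600 cells/well, compound added after 5 h, continuous culture at 37 C.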

The nature of assay [4]: A CellTox Green Cytotoxicity Assay to monitor cytotoxicity in HEK293 cells - 0 hour (AID 1224869). Also: nearly all actives have a fitted effect of over 50% in size. A digest of the protocol: (§3)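 Fluorescence from a DNA-binding dye excluded by viable cells was measured repeatedly in the same HEK293 wells (600 cells/well) during continuous compound exposure at 37 C. Each assay gives one read point: 0, 8, 16, 24, 32 or 40 h.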
Assay [5] is described as follows: qHTS RealTime-Glo MT Cell Viability Assay in HepG2 cells - 40 hour (AID 1224870). Also: nearly all actives have a fitted effect of over 50% in size. A digest of the protocol:
(§4)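 HepG2 cells (600/well) mixed with RealTime-Glo MT reagent, settled 5 h at 37 C/5% CO2 before compound addition. Nonlytic NanoLuc luminescence from viable-cell prosubstrate reduction read repeatedly during 40 h treatment at 37 C.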

The nature of assay [6]: A CellTox Green Cytotoxicity Assay to monitor cytotoxicity in HEK293 cells - 40 hour (AID 1224871). Also: nearly all actives have a fitted effect of over 45% in size. A digest of the protocol:
as §3

Assay [7] can be described thus: qHTS RealTime-Glo MT Cell Viability Assay in HEK293 cells - 16 hour (AID 1224872). Also: nearly all actives have a fitted effect of over 50% in size. Also: potency is read from the fitted curve at half-maximal effect. A digest of the protocol: as §2
A short description of assay [8]: qHTS RealTime-Glo MT Cell Viability Assay in HepG2 cells - 8 hour (AID 1224873). Also: nearly all actives have a fitted effect of over 55% in size. A digest of the protocol:
as §4

The nature of assay [9]: A CellTox Green Cytotoxicity Assay to monitor cytotoxicity in HEK293 cells - 24 hour (AID 1224875). Also: series mostly up to about 77 µM; nearly all actives have a fitted effect of over 45% in size. In short, it runs like this: as §3
A short description of assay [10]: A CellTox Green Cytotoxicity Assay to monitor cytotoxicity in HepG2 cells - 16 hour (AID 1224876). Also: nearly all actives have a fitted effect of over 45% in size. In short, it runs like this: (§5)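 Real-time cytotoxicity: fluorescence of a cell-impermeant cyanine dye binding DNA of dead HepG2 cells, measured repeatedly (0–40 h) during compound exposure at 37 C. Cells seeded 600/well with reagent, dosed after 5 h.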
The nature of assay [11]: qHTS RealTime-Glo MT Cell Viability Assay in HepG2 cells - 32 hour (AID 1224877). Also: nearly all actives have a fitted effect of over 55% in size. In short, it runs like this: as §1
The nature of assay [12]: A CellTox Green Cytotoxicity Assay to monitor cytotoxicity in HepG2 cells - 24 hour (AID 1224878). Also: nearly all actives have a fitted effect of over 45% in size. A digest of the protocol:
as §5

Assay [13] is described as follows: A CellTox Green Cytotoxicity Assay to monitor cytotoxicity in HepG2 cells - 40 hour (AID 1224879). Also: nearly all actives have a fitted effect of over 40% in size. In short, it runs like this:
as §5

Assay [14] in a line: qHTS RealTime-Glo MT Cell Viability Assay in HEK293 cells - 0 hour (AID 1224880). A digest of the protocol:
(§6)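 Luminescence, which tracks viable cell number through reduction of the prosubstrate to a NanoLuc substrate, was read over continuous 37 C culture. Cells (600/well) were premixed with reagent and rested 5 h before 23 nL of compound in DMSO was pinned.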

The nature of assay [15]: A CellTox Green Cytotoxicity Assay to monitor cytotoxicity in HEK293 cells - 32 hour (AID 1224881). Also: nearly all actives have a fitted effect of over 40% in size. In short, it runs like this:
as §3

Assay [16] in a line: A CellTox Green Cytotoxicity Assay to monitor cytotoxicity in HepG2 cells - 0 hour (AID 1224882). Also: nearly all actives have a fitted effect of over 35% in size. In short, it runs like this: as §5
The nature of assay [17]: A CellTox Green Cytotoxicity Assay to monitor cytotoxicity in HepG2 cells - 32 hour (AID 1224883). Also: nearly all actives have a fitted effect of over 50% in size. In short, it runs like this:
as §5

The nature of assay [18]: qHTS RealTime-Glo MT Cell Viability Assay in HEK293 cells - 40 hour (AID 1224874). Also: nearly all actives have a fitted effect of over 50% in size. The settings on record: RealTime-Glo luminescence; max response: stronger effect = lower value. In short, it runs like this: as §6
% is scaled to controls: 0 for no effect and ±100 for the full control effect.

Consider `COc1ccc2cc([C@H](C)C(=O)O)ccc2c1`, for which the Potency result in [1], in assay [3], in [6], in assay [7], in assay [9] and in assay [10] was “inactive” each time. The Potency entry in [12], in assay [13], in assay [14], in assay [15] and in [17] was “inactive” each time. The outcome in assay [2], in assay [4], in assay [5], in assay [8], in assay [11] and in [16] was inactive.

On to `CCCCCOC(C)=O`, for which the Potency entry in assay [1], in [3], in assay [6], in assay [7], in assay [9] and in assay [10] was “inactive” throughout. Besides, the Potency entry in [12], in assay [13], in [14], in assay [15] and in [17] was “inactive” throughout. The result in assay [2], in assay [4], in [5], in assay [8], in [11] and in assay [16] was inactive. Moreover, in [18], the max response was -23.8% and 1.43%.

With `CC(=O)Nc1cccc(O)c1`, the Potency entry in assay [1], in assay [3], in [6], in assay [7], in [9] and in assay [10] was “inactive” in each case. In addition, the Potency entry in assay [12], in [13], in assay [14], in [15] and in assay [17] was “inactive” in each case. Further, the result in assay [2], in [4], in assay [5], in [8], in assay [11] and in assay [16] was inactive. Also, the max response in [18] was -14.2% and 4.42%.

With `O=C(O)CC(C(=O)O)C(CC(=O)O)C(=O)O` (configuration not stated), the Potency entry in assay [1], in [6], in assay [7], in assay [9], in assay [10] and in assay [12] was “inactive” throughout. Also, the Potency result in assay [13], in assay [14], in assay [15] and in assay [17] was “inactive” throughout. Besides, the call in assay [2], in assay [4], in [5], in [8], in assay [11] and in assay [16] was inactive. In assay [18], the max response is -2.07% and -0.191%.

Consider `O=C(O)CCCCCCCCCCC(=O)O`, for which the Potency result in assay [1], in assay [6], in assay [7], in [9], in [10] and in assay [12] was “inactive” in each case. Moreover, the Potency result in [13], in [14], in assay [15] and in assay [17] was “inactive” each time. Besides, the compound was called inactive in assay [2], in assay [4], in assay [5], in assay [8], in assay [11] and in assay [16]. Further, the max response in assay [18] is -3.15% and -61.6%.

With `O=C(OCCOCCOC(=O)c1ccccc1)c1ccccc1`, the Potency entry in assay [1], in assay [6], in assay [9], in assay [10], in assay [12] and in assay [13] was “inactive” throughout. Besides, the Potency entry in assay [14], in assay [15] and in assay [17] was “inactive” in each case. Further, the compound was classed as inactive in [2], in assay [4], in assay [5], in assay [8], in assay [11] and in assay [16]. In assay [18], the max response was -18.1%.

`O=S(=O)(O)c1ccc2ccccc2c1`: the Potency result in assay [1], in [6], in [7], in [9], in assay [10] and in assay [12] was “inactive” each time. Besides, the Potency entry in [13], in [14], in assay [15] and in assay [17] was “inactive” in each case. Besides, the call in assay [2], in assay [4], in assay [5], in assay [8], in assay [11] and in [16] was inactive. The max response in [18] is 19.4% and -5.62%.

As for `CC(C)(C)[C@@H](O)[C@@H](Cc1ccc(Cl)cc1)n1cncn1`, the Potency result in [1], in assay [6], in assay [7], in [9], in assay [10] and in [12] was “inactive” throughout. Further, the Potency entry in assay [13], in assay [14], in [15] and in [17] was “inactive” in each case. Also, the compound was classed as inactive in assay [2], in assay [4], in assay [5], in [8], in [11] and in assay [16].

Regarding `O=C(O)c1ccc2c(c1)C(=O)OC2=O`, the Potency entry in assay [1], in assay [6], in assay [7], in assay [9], in assay [10] and in [12] was “inactive” throughout. For the same compound, the Potency result in assay [13], in [14], in [15] and in assay [17] was “inactive” each time. For the same compound, the compound was called inactive in assay [2], in [4], in assay [5], in assay [8], in [11] and in [16]. The max response in [18] was 5.17% and 0.547%.

As for `C=CCOC(=O)c1ccccc1C(=O)OCC=C`, the Potency result in assay [1], in [6], in [7], in assay [9], in assay [10] and in [12] was “inactive” throughout. The Potency result in assay [13], in assay [14], in assay [15] and in assay [17] was “inactive” each time. Besides, the compound was called inactive in [2], in [4], in assay [5], in [8], in assay [11] and in assay [16]. In addition, the max response in assay [18] was 6.21% and 2.3%.

As to `O=[N+]([O-])c1ccc(/C=C/c2ccc([N+](=O)[O-])cc2S(=O)(=O)O)c(S(=O)(=O)O)c1`, the Potency entry in assay [1], in assay [6], in [7], in assay [9], in assay [10] and in assay [12] was “inactive” throughout. Further, the Potency result in [13], in [14], in assay [15] and in [17] was “inactive” in each case. Besides, the compound was called inactive in [2], in assay [4], in [5], in assay [8], in assay [11] and in assay [16].

Take `C=C(C)C(=O)Nc1ccc(Cl)c(Cl)c1`: the Potency in assay [1] was 102 µM (active); in assay [3], 19.7 µM (active) and 21.8 µM (active); in [7] it was 22.1 µM (active) and 21.8 µM (active). In addition, the call in assay [2], in [4], in [5], in assay [8], in [11] and in assay [16] was inactive. Besides, the Potency result in assay [6], in [9], in assay [10], in assay [12], in assay [13] and in [14] was “inactive” throughout. Also, the Potency entry in [15] and in assay [17] was “inactive” each time.

As to `CCCCC(CC)CO` (configuration not stated), the Potency result in [1], in assay [3], in [6], in assay [7], in assay [9] and in assay [10] was “inactive” in each case. Moreover, the Potency entry in assay [12], in [13], in assay [14], in [15] and in assay [17] was “inactive” throughout. Moreover, the result in assay [2], in assay [4], in assay [5], in [8], in assay [11] and in [16] was inactive.

`CN(C)CCC(c1ccc(Cl)cc1)c1ccccn1` (configuration not stated): the Potency entry in assay [1], in assay [6], in assay [7], in [9], in assay [10] and in assay [12] was “inactive” each time. For the same compound, the Potency entry in [13], in [14], in assay [15] and in assay [17] was “inactive” in each case. In addition, the compound was called inactive in assay [2], in [4], in [5], in assay [8], in assay [11] and in assay [16]. For the same compound, the max response in assay [18] was -8.75% and -11.3%.
